# Shown are actives, neighbours in structure and some others; about 13% of the full set was active somewhere.
# CHX counter: Cycloheximide Counterscreen for Small Molecule Inhibitors of Shiga Toxin | cell reporter, cycloheximide protein synthesis inhibition counterscreen | 12% of 300,000 active | max response, %; in the data active means max response mostly above about 13%, no sharp cut-off; inactive means mostly below about 14%; further: read at 38.3 µM for the half of the compounds with a filed dose; 0% is about no effect
# Shiga inhibitor: A qHTS for Small Molecule Inhibitors of Shiga Toxin; Vero cells, Shiga toxin protein synthesis inhibition reporter; inhibition, % at 38.7 µM; 9.2% of 290,000 active; AID 2315, 2010; in the data active means inhibition mostly above about 28%, no sharp cut-off; inactive means mostly below about 43%; further: 0% is about no effect
# LASV entry inh: qHTS for Inhibitors of binding or entry into cells for Lassa Virus | Lassa virus pseudotype entry inhibition, cell reporter | Potency, µM (titrated, usually from 37.9 µM), for inactives: at the top dose activity change, negative = inhibition, hits mostly inhibitors | 1.2% of 300,000 active | AID 540256, 2011; calls by dose curve; tested in HEK293 cells; further: potency means the concentration at half of the fitted maximal effect; on the % scale 0 is the no-effect control and ±100 the full control effect; nearly all actives have a fitted effect of over 50% in size
# FMDV inh: High Throughput Screening for Foot and Mouth Disease Virus Antivirals | FMDV antiviral cell-based qHTS | Potency, µM (top dose mostly 57.9 µM), for the others: at the top dose activity change, negative = inhibition, usual class: inhibitors | 1.2% of 410,000 active; calls by dose curve; tested in HEK293T cells; further: read-out not given here; potency means the concentration at half of the fitted maximal effect; on the % scale 0 is the no-effect control and ±100 the full control effect; nearly all actives have a fitted effect of over 45% in size
# Marburg entry inh: qHTS for inhibitors of binding or entry into cells for Marburg Virus. Potency, µM (titrated, usually from 37.8 µM), for the others: at the highest dose activity change, negative = inhibition, usual class: inhibitors. 1.8% of 300,000 active. Marburg virus pseudotyped entry inhibition, cell reporter; calls by dose curve; tested in HEK293 cells; further: potency means the concentration at half of the fitted maximal effect; on the % scale 0 is the no-effect control and ±100 the full control effect
# HCV inhibitor: qHTS Assay for Inhibitors of Hepatitis C Virus (HCV); Huh7.5.1 HCVcc-Cre infection, luciferase reporter, 44 h; Potency, µM (top dose mostly 41.8 µM), inactives show at the top dose activity change, negative = inhibition, usual class: inhibitors; 3.4% of 340,000 active; AID 651820, 2012; active means well fitted inhibition curve with a large enough effect; inconclusive means small, poorly fitted or top-dose-only effect, or another doubt; inactive means no such curve, though single readings can be large or run the other way; further: potency means the concentration at half of the fitted maximal effect; on the % scale 0 is the no-effect control and ±100 the full control effect
#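 A cell-based infection assay in which seeded cells (1,000 per well) receive test compound after 4 h, are inoculated with HCVcc-Cre at approximately 0.5 moi, and are incubated 44 h before luminescence detection.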
# Active calls of the source: *; ? = inconclusive; nt = not tested or not shown; [ ] = dose if it differs, or a comment.
SMILES,CHX counter,Shiga inhibitor,LASV entry inh,FMDV inh,Marburg entry inh,HCV inhibitor
Cc1nn(-c2ccccc2Cl)c(Cl)c1/C=N/Nc1nc2ccccc2s1,104*,170*,1.1µM*,0.0009µM*,0.033µM*,1%
O=C(CCc1ccccc1)NCCC1=CCCCC1,40*,99*,5%,35%,8%,4%
O=[N+]([O-])c1ccc(NN=Cc2cccc3ccccc23)cc1,nt,nt,-2%[46.1 µM],-15%,-19%[46.1 µM],2%
CC(C)Cc1nc2cc(NS(=O)(=O)N(C)C)cc(C(=O)N3CCOc4ccccc4C3)c2n1C,nt,nt,nt,-6%,nt,nt
CCN(CC)CC1C(=O)N(c2ccc(OC)cc2)C1c1ccccc1 (centres undefined),-1,-6,?,40%,8.9µM*,1%
Cc1cccc(CN2[C@@H](CC(C)C)COCCS2(=O)=O)c1,nt,nt,nt,-3%,nt,11%
CC(C)N1CCC(N2CCN(CCCc3ccccc3)CC2CCO)CC1 (centres undefined),-1,13,?,-14%,?,?
CNC(=O)c1c2c(nc3ccc(Br)cc13)CCCC2,-2,-15,?,-25%,-8%[46.1 µM],25µM*
CC1NC(C)c2c(ccc3ccccc23)O1 (centres undefined),nt,nt,13%[46.1 µM],-13%,?,21%
Cc1ccc(CN2CCC(c3nc4ccc(Cl)cc4[nH]3)CC2)cc1,-4,-9,?,nt,4.1µM*,11µM*
Nc1c(C(=O)Nc2ccc(F)cc2)sc2nc(-c3ccco3)ccc12,32*,67,?,0%,?,?
CC(=O)Nc1c2c(nn1-c1ccccc1C)CS(=O)C2 (centres undefined),-5,-5,nt,-13%,nt,7%
Cc1ccc(SCC(=O)Nc2cccnc2)cc1,nt,nt,30%,-21%,9%,1%
O=C(COC(=O)c1cccc([N+](=O)[O-])c1)NCC1CCCO1 (centres undefined),6,24,12%,-12%,1%,10%
COc1cc(C=CC(=O)c2ccccc2)cc(OC)c1OC,nt,nt,nt,16µM*,nt,nt
COc1ccc(N=C(C)C2=C(O)CSC2=O)cc1,40*,45,3%,nt,?,16%
COc1ccc(CCNc2nnc(Sc3nnnn3-c3ccccc3)s2)cc1OC,-1,-9,-21%,28µM*,?,14µM*
Cc1ccccc1OCC(=O)Nc1ccc2nc(SCC(=O)N3CCc4ccccc43)sc2c1,nt,nt,-15%[46.1 µM],7%,0%[46.1 µM],nt
O=C(Cc1ccccc1F)N1CCN(S(=O)(=O)c2ccc(Cl)cc2)CC1,nt,nt,nt,?,nt,12%
CCCN1C(C)C(C(=O)OCC)=CN(Cc2cccc(I)c2)S1(=O)=O (centres undefined),nt,nt,nt,4µM*,nt,?
CCN(CC)CCSc1nnc2c3cc(F)ccc3n(C)c2n1,nt,nt,0%[46.1 µM],1%,?,nt
COc1cccc(OC)c1C(=O)N1CCN(c2ccccn2)CC1,-1,15,1%,nt,6%,-12%
C/C(Cl)=C\Cn1c(NCCc2ccccc2)nc2c1c(=O)n(C)c(=O)n2C,-6,-5,4.6µM*,nt,3.7µM*,2.5µM*
Cc1sc(NC(=O)c2ccccc2)c(C#N)c1-c1ccccc1,43*,26*,?,18%,-36%,?
Cn1cccc1/C=C1\SC(=S)N(Nc2ccccc2)C1=O,37*,51*,nt,57%,nt,-25%
CCCCOC(=O)c1ccc(NC(=O)c2nn(C)cc2Br)cc1,30*,79*,8%,-4%,7%,?
Oc1ccc2oc3c(c2c1/C=N/n1cnnc1)CCCC3,17,26,-11%,6%,-23%,?
c1ccc(-c2ccccc2OCCOCCN2CCNCC2)cc1,1,-4,14%,-18%,?,1%
